# Laboratory results published in publication PMC12136788.
# Positions count from the first letter of the chain named. In all, about 24,000 sequences were measured (“enrichment r”: median about 0.99, highest 2% from about 3.7 on). This is one part of a sample in which the highest values are shown more often than they occur.
# T1: UNK ZnF1-3 (human, UniProt Q9C0B0 31-174)
# T1 sequence: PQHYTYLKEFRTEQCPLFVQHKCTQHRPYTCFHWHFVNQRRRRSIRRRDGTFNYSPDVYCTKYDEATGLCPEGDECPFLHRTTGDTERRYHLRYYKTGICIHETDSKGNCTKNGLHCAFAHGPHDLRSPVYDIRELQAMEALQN
# B1: chr6:29491266:29491267:-_ENSMUSG00000012535_ENSMUST00000012679|mus_mus|FALSE|FALSE (ssRNA)
# RNA: GGGAGUUCUACAGUCCGACGAUCGGGUUGGGCUCUACAUUAAAAGCAACUUUGACCCUGGCUAGUCCGGACUAUCAUCCCUAACCAUGAUAUAAGCAGACCAGGCUCCUUGUCUGGACAUUUCUAAAGGUGAACAGUUGGGGGCAACAGAGGAUUGAGCAUCA
# B2: chr3:182775190:182775191:-_ENSG00000078070_ENST00000265594|hu_mus|FALSE|FALSE (ssRNA)
# RNA: GGGAGUUCUACAGUCCGACGAUCCUGCACACUACAGUCUCUUUCAAACAAGUACACUGCGUUGCCAUGGUGAUCACCAAACACCUGGACUUCUACAUGCCUUGGAGUGUCCACGAACUUCUCGAUCAACAUUGCAUCAUCAUUCAACAGAGGAUUGAGCAUCA
# B3: 49705422_49710499_381_CDS_ENSG00000102531_ENST00000398316|human|control|control (ssRNA)
# RNA: GGGAGUUCUACAGUCCGACGAUCAAAGUUGGACCUUCCAUGUGUAGAGUGAGCAUCUACAUCUCCAUAGACUUGUGAAGACUGAUACUGUGGCAUAUACUGUGUUGUCAUGUCUCCAGCUCCAGUCACGGGUGAGUACAUAUGCAACAGAGGAUUGAGCAUCA
# B4: chr1:39494564:39494565:+_ENSG00000168653_ENST00000372967|hu_hu|hu_hu_hu_mus_True|1_1 (ssRNA)
# RNA: GGGAGUUCUACAGUCCGACGAUCAUGCAUUCGCCUCAUCGUUUUGUACCGAAGCAAGCACUCUUCGAAGUCAUCGAACUCUAUCUUGCACUCCUUUUUCGCCCGGGUCCCACCGAUCCCGUGUGCACACUCUAUCCAUUCUUUCAACAGAGGAUUGAGCAUCA
# B5: 117841126_117842589_621_3pUTR_ENSMUSG00000033326_ENSMUST00000106406|mouse|control|control (ssRNA)
# RNA: GGGAGUUCUACAGUCCGACGAUCCUUCUCCACCAGGUCCAGGAUGGUCUUCAGCCGGCCGAUAUUCCACUCAUCAACGUGCUGUUCAUAGAGAGUACCAUUCACGUCUGCUCCAUAGAUGGGAGGAUUGAAUGUGAGGUUUUUCAACAGAGGAUUGAGCAUCA
# B6: chr2:166765161:166765162:+_ENSMUSG00000002718_ENSMUST00000002790|mus_hu|motif|central (ssRNA)
# RNA: GGGAGUUCUACAGUCCGACGAUCGGAUAAACAUAUUGCUUCAAACAUGUAGUGAUUAAAGUGAGGUUUGCUUGGGUUCUUACGGACAGCUAAUAGCUUCUGUGUAAGCUGAGUGAUGAGAGUAGGGAUGUAGGGGAUUAUGGCCAACAGAGGAUUGAGCAUCA
# B7: chr16:45382771:45382772:-_ENSMUSG00000022661_ENSMUST00000163230|mus_mus|mus_mus_mus_hu_True|28_48 (ssRNA)
# RNA: GGGAGUUCUACAGUCCGACGAUCCUGGGUCAUGUUAUAAGACAAAUGGACAGGGAGGGCAUGCUUCUCAAAAAAUGUGAGCUAUUGACUAAGACUAACAAUAUUUACUAAGUGCUAAAAAUAAGUUAAAUGAAUAAGUUAAGACAACAGAGGAUUGAGCAUCA
# B8: chr16:45382771:45382772:-_ENSMUSG00000022661_ENSMUST00000163230|mus_mus|mus_mus_mus_hu_True|28_108 (ssRNA)
# RNA: B7 RNA with G27A, C30G, A31U, G33A, A36G, A87U
# B9: chr16:8858281:8858282:+_ENSMUSG00000022507_ENSMUST00000023150|mus_mus|motif|central (ssRNA)
# RNA: GGGAGUUCUACAGUCCGACGAUCCUCAUGAGGUGAGGAGGUGCUACAUAUUGAAUGCAAUGGAAAAAAGUAACCAGUGCGGAAGUUUUUAAAAAGUUUAAUGGAGCCAAUAAUUCGGCAUAUAAAUUGUGUUCUGGCAGACAUCAACAGAGGAUUGAGCAUCA
# B10: chr16:45382771:45382772:-_ENSMUSG00000022661_ENSMUST00000163230|mus_mus|mus_mus_mus_hu_True|28_38 (ssRNA)
# RNA: B7 RNA with A87U, U105G, A106C
# B11: chr16:8858281:8858282:+_ENSMUSG00000022507_ENSMUST00000023150|mus_mus|FALSE|FALSE (ssRNA)
# RNA: B9 RNA with G80U, G81A
# B12: chr5:128440902:128440903:+_ENSG00000066583_ENST00000173527|hu_mus|hu_hu_hu_mus_True|38_48 (ssRNA)
# RNA: GGGAGUUCUACAGUCCGACGAUCUUGAACGGUGCUGCCAAGUCCUUUGGGGUAUUGUUCCGUUAUGAUAACUGGAAUCCCUAAGAUCCGGGCCCCUUGCAACAAUCUCUGUCCCACACUAAUGAUGUCCCCAAAGUAUUUGAUCAACAGAGGAUUGAGCAUCA
# B13: chr3:133545784:133545785:-_ENSG00000154917_ENST00000285208|hu_mus|motif|central (ssRNA)
# RNA: GGGAGUUCUACAGUCCGACGAUCGAGGAUGUGAGUGUGUGUAUGUGUGCGCGCGAAGGGUGUAUACACAAGUCUAUCUCGGUGUAUAAUUAUGUACACACAUAUAAAAACUAAACACGUGACGUUUCGAUUAUGCUCGUACAUCAACAGAGGAUUGAGCAUCA
# B14: chr1:39494564:39494565:+_ENSG00000168653_ENST00000372967|hu_hu|motif|central (ssRNA)
# RNA: GGGAGUUCUACAGUCCGACGAUCACCUGCACGUCUCAUCGUUUUCUGCCGAAGCAAACACUCUACGAAAUCAUCAUAUUCGGUCUUGCACUCUUUCUCUGCCCGAGUAUAACCGAUUCCAUGUGCACAUUCUAUCCAUUCUUUCAACAGAGGAUUGAGCAUCA
# B15: 121693014_121693134_369_3pUTR_ENSMUSG00000060227_ENSMUST00000078752|mouse|control|control (ssRNA)
# RNA: GGGAGUUCUACAGUCCGACGAUCUUCUCCAAGCGCCCGCGGGCCACCUCGGUGCGCUGGACCUGGCCCUGCAGCUCGGCCACCUCCUCCUGAAGCAGAACGUGGCGGGAGGAGAUGCUCCAGUAGUUGAAGGCAAGGACGACGCAACAGAGGAUUGAGCAUCA
# B16: chr19:47610742:47610743:-_ENSMUSG00000042694_ENSMUST00000049369|mus_hu|FALSE|FALSE (ssRNA)
# RNA: GGGAGUUCUACAGUCCGACGAUCUGGCACCUGGCGGGACUCCUUCAUGUCCAGGAUAUCCCUGAUGUAGAGUUUUGCAAAGGCUAGAAACACAGGAUCCAAACCCCACAAGAGGGAAGGGGUCUCCUCUUCACACCGGCUGGACAACAGAGGAUUGAGCAUCA
# B17: chr16:94646735:94646736:+_ENSMUSG00000040785_ENSMUST00000117648|mus_mus|motif|central (ssRNA)
# RNA: GGGAGUUCUACAGUCCGACGAUCUGUUUUUAACUUUUUCCAGCAGUUCAUAUGAAAUUCUACCUUACAGUAUUGGCAACAGCGGAUUCGUAUAAAACCCUUAAAGUCUGGAUCAGUUAAGUAAAUCUGAAUUUUAGAAUAUCCCAACAGAGGAUUGAGCAUCA
# B18: chr6:145182920:145182921:-_ENSMUSG00000030265_ENSMUST00000032399|mus_hu|motif|central (ssRNA)
# RNA: GGGAGUUCUACAGUCCGACGAUCCUCCUCUUGACCUGCUGUGUCGAGAAUAUCCAAGAGACAGGUUUCUCCAUCAAUUACGGCUUGCUUCCUGUAGGAAUCCUCUAUUGUUGGAUCAUAUUCGUCCACAAAAUGAUUCUGAAUCAACAGAGGAUUGAGCAUCA
# B19: chr7:75932113:75932114:+_ENSG00000106211_ENST00000248553|hu_mus|FALSE|FALSE (ssRNA)
# RNA: GGGAGUUCUACAGUCCGACGAUCCUGCGACCACUCAUCGGGCAACCGGGGCACCCCGAAAGCUUGAUCGAAGAGGCGGCUGUGUGCAGGGUACCAGUCCCGGAAUGGUUCCCAGCUCGGGCUCCGCAGCAGCGAGAAGGGCACCAACAGAGGAUUGAGCAUCA
# B20: chr16:45382771:45382772:-_ENSMUSG00000022661_ENSMUST00000163230|mus_mus|mus_mus_mus_hu_True|28_88 (ssRNA)
# RNA: B7 RNA with C50U, A87U
# B21: chr16:45382771:45382772:-_ENSMUSG00000022661_ENSMUST00000163230|mus_mus|mus_mus_mus_hu_True|28_68 (ssRNA)
# RNA: B7 RNA with C68G, A69U, A73G, A87U
# B22: chr16:45382771:45382772:-_ENSMUSG00000022661_ENSMUST00000163230|mus_mus|mus_mus_mus_hu_True|28_78 (ssRNA)
# RNA: B7 RNA with G57A, C66U, A87U
# B23: chr16:45382771:45382772:-_ENSMUSG00000022661_ENSMUST00000163230|mus_mus|mus_mus_mus_hu_True|18_28 (ssRNA)
# RNA: B7 RNA with A87U, A117U, U121A, A123U, G124A, U125A, U126G
# Molecular target: T1, UNK ZnF1-3
# Assay: nsRBNS (natural sequence RNA bind-n-seq); RBNS binding buffer (assumed for nsRBNS): 25 mM Tris pH 7.5, 150 mM KCl, 3 mM MgCl2, 0.01% Triton X-100, 500 ug/ml BSA, 20 U/ml SUPERase-In, 4 C; UNK is unkempt and MSI1 is Musashi-1; names of the RNAs are library labels; protein concentration not given here; high values mean tight binding
row,Binder,binding signal
1,B1,0.897 enrichment R
2,B2,0.969 enrichment R
3,B3,0.997 enrichment R
4,B4,0.706 enrichment R
5,B5,1.09 enrichment R
6,B6,1.62 enrichment R
7,B7,7.16 enrichment R
8,B8,10.2 enrichment R
9,B9,3.41 enrichment R
10,B10,12.5 enrichment R
11,B11,5.62 enrichment R
12,B12,0.772 enrichment R
13,B13,1.66 enrichment R
14,B14,0.521 enrichment R
15,B15,0.777 enrichment R
16,B16,0.707 enrichment R
17,B17,1.03 enrichment R
18,B18,0.665 enrichment R
19,B19,1.04 enrichment R
20,B20,5.11 enrichment R
21,B21,6.96 enrichment R
22,B22,12.8 enrichment R
23,B23,9.98 enrichment R
